Results on seven compounds are retold here after PubChem BioAssay (NCATS).

Values without a mark were called inactive. Results filed as inconclusive are left out. Activity calls are given as the source filed them. Unless noted, calls follow the shape of the dose curve; as a rule, active = well fitted curve in either direction with a large enough effect (not every such curve was filed as active); inconclusive = small, poorly fitted or top-dose-only effect, or another doubt; inactive = flat fitted curve, though single readings scatter.

Test [1] concerns the target Lysosomal acid glucosylceramidase (Homo sapiens) (UniProt P04062). Nature of the test: Glucocerebrosidase-p2 (AID 348; in the data active = potency below about 10 µM; also: potency is read from the fitted curve at half-maximal effect). The note with it: purified GBA, blue fluorogenic substrate, 40 min. Put shortly: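 Compounds titrated from 0.6 nM upwards against 0.2 nM enzyme in pH 5.9 citric acid/KH2PO4, taurocholate, tween-20; blue fluorogenic substrate 80 uM, 40 min room temperature, stopped and read Ex 365/Em 440 for AC50.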

Test [2] can be described thus: AP1 Signaling Pathway (AID 357).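 Also: ME-180 reporter cells stimulated with EGF at its EC50 level; % is scaled to controls: 0 for no effect and ±100 for the full control effect.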 The conditions noted are these: ME-180 AP-1-bla reporter, EGF-induced, beta-lactamase ratio, 5 h; at 7.69 µM (top of the series) unless noted. Put shortly:
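Read-out was the 460nm/530nm emission ratio (excitation 405nm) after CCF4 loading for 2.5 hours at room temperature. Cells carried an AP-1-driven beta-lactamase reporter, were stimulated with EC50 EGF plus compound for 5 hours, and AC50 values came from titrations.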

Test [3] has as its target Cytochrome P450 1A2 (Homo sapiens) (UniProt P05177). Nature of the test: p450-cyp1a2 (AID 410; calls by dose curve; also: potency is read from the fitted curve at half-maximal effect). The conditions noted are these: recombinant CYP1A2, luciferin-ME demethylation, luminescence; series mostly up to 11.4 µM. Put shortly: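 Luminescent readout of luciferin formed from Luciferin-ME by human CYP1A2; data normalized against complete inhibition by 57 uM furafylline. Enzyme 20nM, substrate 100uM at Km, 100mM KPO4 buffer, 60 min reaction at room temperature.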

Test [4] is described as follows: Stat Signaling Pathway (AID 446).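 Also: ME-180 cervical cancer cells given 40 pM IL-6 alongside compound; SIE-controlled beta-lactamase reporter measured as 460/530 nm FRET emission ratio; % is scaled to controls: 0 for no effect and ±100 for the full control effect.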 The note with it: ME-180 SIE beta-lactamase reporter, IL-6 stimulated, 5 h; at 7.69 µM (top of the series) unless noted. Put shortly:
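ME-180 cells carrying a SIE-driven beta-lactamase reporter are stimulated with 40 pM IL-6 for 5 h at 37C in the presence of compound. The 460/530 nm FRET substrate ratio is read after 2.5 h at RT. Data are normalised to 300 pM IL-6 and to 125 nM JAK inhibitor controls.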

Test [5] addresses Glucocorticoid receptor (Homo sapiens) (UniProt P04150). Put plainly: GR-GFP Redistribution (AID 450;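 active = compounds whose dose series gives a full or clear partial fitted curve of increased nuclear translocation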; also: potency is read from the fitted curve at half-maximal effect). The note with it: U2OS GR-GFP nuclear translocation, laser cytometry, 2 h.
The target is the same in test [6]. Put plainly: GR-EFC Redistribution (AID 451; calls by dose curve; also: potency is read from the fitted curve at half-maximal effect). The note with it: CHO-K1 GR-EFC translocation, beta-gal luminescence, 2 h. Put shortly: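 CHO-K1 cells expressing nuclear EA and GR-ED fragments of b-gal; compounds titrated up to 46 uM final, 2 h at 37 C. GR nuclear translocation read as complemented b-gal luminescence after 1 h RT detection.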
Test [7] deals with Mitogen-activated protein kinase 10 (Mus musculus) (UniProt Q61831). Nature of the test: JNK3 AlphaScreen Assay (AID 530).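 Also: kinase came from lysate of stimulated human HepG2 cells; signal reports phosphorylation of biotinylated GST-cJun 1-79 at Ser73 with 10 µM ATP; % is scaled to controls: 0 for no effect and ±100 for the full control effect.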 The note with it: JNK3 lysate, c-Jun phosphorylation; series mostly up to 11.4 µM. Put shortly:
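Pre-activated (IL-1β/TNFα) JNK3 in HepG2 lysates phosphorylates biotin-GST-cJun(1-79), 10 uM ATP; anti-phospho-cJun(Ser73) AlphaScreen read at room temperature, pH 7.6 Tris buffer. Compounds pre-incubated 15 min as titrations.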

Test [8] has as its target 3',5'-cyclic-AMP phosphodiesterase 4B (Homo sapiens) (UniProt Q07343). Nature of the test: qHTS Assay for Inhibitors of PDE-IV (AID 607; active = well fitted activation curve with a large enough effect in the main read-out, with a control signal flat, not every such curve was filed as active; also: % of control where 0% means no effect). The conditions noted are these: HEK293 ACTOne CNG channel cells, membrane potential fluorescence; series mostly up to 22.9 µM. Put shortly: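 HEK293 ACTOne cells with CNG channel (1000/well), endogenous PDE4; membrane potential dye, compounds up to 22.9 uM final. Fluorescence Ex 535/Em 590; RO 20-1724 (100 uM final) as reference.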
For orientation: Quantitative high-throughput screening tests each substance at several concentrations.

Test [9] concerns the target Cytochrome P450 3A4 (Homo sapiens) (UniProt P08684). Put plainly: qHTS Assay for Inhibitors and Substrates of Cytochrome P450 3A4 (AID 884; active = well fitted curve in the direction sought with a large enough effect; an effect the other way counts as inactive or inconclusive; also: nearly all actives have a fitted effect of over 50% in size; also: potency is read from the fitted curve at half-maximal effect). The note with it: recombinant CYP3A4, Luciferin-PPXE luminescence; series mostly up to 57.1 µM. Put shortly:
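20 nM human CYP3A4 with 25 uM Luciferin-PPXE (at KM) in 200 mM KPO4, preincubated 10 min with compound; NADPH regeneration started a 60 min RT reaction. Luciferin detected by luminescence, normalized to 57 uM ketoconazole as full inhibition.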

Test [10] has the same target. Nature of the test: qHTS Assay for Activators of Cytochrome P450 3A4 (AID 885; active = well fitted curve in the direction sought with a large enough effect; an effect the other way counts as inactive or inconclusive; also: nearly all actives have a fitted effect of over 65% in size). The conditions noted are these: recombinant CYP3A4, Luciferin-PPXE luminescence, 60 min; series mostly up to 11.4 µM. Put shortly:
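Human CYP3A4 (20 nM) with Luciferin-PPXE at 25 uM (its KM) in 200 mM KPO4; 10 min compound preincubation, then NADPH regeneration and 60 min reaction at RT. Luciferin read by luminescence; normalized to 57 uM ketoconazole full inhibition.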

Test [11] has as its target Cytochrome P450 2C19 (Homo sapiens) (UniProt P33261). Nature of the test: qHTS Assay for Inhibitors and Substrates of Cytochrome P450 2C19 (AID 899; active = well fitted curve in the direction sought with a large enough effect; an effect the other way counts as inactive or inconclusive; also: nearly all actives have a fitted effect of over 60% in size; also: potency is read from the fitted curve at half-maximal effect). The note with it: recombinant CYP2C19, luciferin-H EGE luminescence; series mostly up to 11.4 µM. Put shortly: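 Signal comes from luciferase acting on luciferin released by CYP2C19-mediated hydroxylation of Luciferin-H EGE, 10uM (KM). Assay mix: 5nM enzyme, 50mM KPO4; 60 min at 37C with NADPH regeneration. Data normalized against 57uM ketoconazole.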

Test [12] has as its target Cytochrome P450 2C9 (Homo sapiens) (UniProt P11712). Nature of the test: qHTS Assay for Inhibitors and Substrates of Cytochrome P450 2C9 (AID 883; active = well fitted curve in the direction sought with a large enough effect; an effect the other way counts as inactive or inconclusive; also: nearly all actives have a fitted effect of over 60% in size; also: potency is read from the fitted curve at half-maximal effect; as to activity change, negative = inhibition: % is scaled to controls: 0 for no effect and ±100 for the full control effect). The note with it: recombinant CYP2C9, luciferin-H luminescence, 60 min; series mostly up to 11.4 µM. Put shortly:
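Signal: luciferase luminescence reporting luciferin produced by CYP2C9. Conditions: 10nM enzyme, Luciferin-H 100uM at KM, 25mM KPO4, 37C, 60 min NADPH-driven reaction. Reference: 57uM sulphaphenazole as 100% inhibition.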

Test [13] addresses Cytochrome P450 2D6 (Homo sapiens) (UniProt P10635). Put plainly: qHTS Assay for Inhibitors and Substrates of Cytochrome P450 2D6 (AID 891; active = well fitted curve in the direction sought with a large enough effect; an effect the other way counts as inactive or inconclusive;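 also: luciferin methyl ether substrate demethylated by CYP2D6 with NADPH regeneration; % is scaled to controls: 0 for no effect and ±100 for the full control effect; nearly all actives have a fitted effect of over 60% in size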). The conditions noted are these: recombinant CYP2D6, luciferin-ME EGE luminescence; series mostly up to 11.4 µM. Put shortly:
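Human CYP2D6 (5 nM) with 30 uM Luciferin-ME EGE (at Km) in 100 mM KPO4, compound preincubated 10 min, then NADPH regeneration system for 60 min at room temperature. Luciferin read by luminescence; normalized to 1.43 uM quinidine.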

Test [14] can be described thus: qHTS Assay for Identification of Small Molecule Agonists for Hypoxia Response Element Signaling Pathway (AID 914; active = well fitted activation curve with a large enough effect in the signal ratio, with a control signal flat, not every such curve was filed as active; the % refers to the signal ratio; also: % of control where 0% means no effect). The note with it: ME-180 (cervical carcinoma) HRE-bla reporter, beta-lactamase ratio, CoCl2, 17 h; activation: stronger effect = higher value. Put shortly:
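HRE-bla ME-180 assay for agonist-like enhancement of an EC50 CoCl2 stimulus: 17 h at 37 degrees Celsius, CCF4 for 2.5 h, ratiometric 460/530 nm signal converted to %Activity and fitted to AC50.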

Sequence of 3',5'-cyclic-AMP phosphodiesterase 4B (Homo sapiens) (Q07343 whole entry, looked up): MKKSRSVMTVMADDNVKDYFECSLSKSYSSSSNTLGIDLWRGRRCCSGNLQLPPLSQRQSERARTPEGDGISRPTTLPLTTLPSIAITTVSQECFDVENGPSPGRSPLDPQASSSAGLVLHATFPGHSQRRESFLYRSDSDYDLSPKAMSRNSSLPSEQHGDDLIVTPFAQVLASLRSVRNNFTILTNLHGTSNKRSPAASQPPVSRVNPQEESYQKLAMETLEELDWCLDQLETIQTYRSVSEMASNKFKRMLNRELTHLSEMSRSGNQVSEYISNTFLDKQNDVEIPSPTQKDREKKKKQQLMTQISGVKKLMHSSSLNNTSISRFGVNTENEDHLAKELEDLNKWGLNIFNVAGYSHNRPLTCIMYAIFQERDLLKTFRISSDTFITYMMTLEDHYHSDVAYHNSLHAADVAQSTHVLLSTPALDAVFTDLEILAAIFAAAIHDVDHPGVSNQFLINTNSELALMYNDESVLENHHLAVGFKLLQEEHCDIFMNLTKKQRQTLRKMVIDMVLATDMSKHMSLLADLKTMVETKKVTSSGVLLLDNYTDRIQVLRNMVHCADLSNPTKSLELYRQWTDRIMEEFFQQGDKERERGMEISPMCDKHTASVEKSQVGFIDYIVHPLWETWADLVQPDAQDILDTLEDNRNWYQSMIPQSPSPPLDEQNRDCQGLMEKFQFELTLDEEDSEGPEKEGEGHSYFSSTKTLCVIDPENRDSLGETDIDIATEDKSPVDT
Sequence of Cytochrome P450 3A4 (Homo sapiens) (P08684 whole entry, looked up): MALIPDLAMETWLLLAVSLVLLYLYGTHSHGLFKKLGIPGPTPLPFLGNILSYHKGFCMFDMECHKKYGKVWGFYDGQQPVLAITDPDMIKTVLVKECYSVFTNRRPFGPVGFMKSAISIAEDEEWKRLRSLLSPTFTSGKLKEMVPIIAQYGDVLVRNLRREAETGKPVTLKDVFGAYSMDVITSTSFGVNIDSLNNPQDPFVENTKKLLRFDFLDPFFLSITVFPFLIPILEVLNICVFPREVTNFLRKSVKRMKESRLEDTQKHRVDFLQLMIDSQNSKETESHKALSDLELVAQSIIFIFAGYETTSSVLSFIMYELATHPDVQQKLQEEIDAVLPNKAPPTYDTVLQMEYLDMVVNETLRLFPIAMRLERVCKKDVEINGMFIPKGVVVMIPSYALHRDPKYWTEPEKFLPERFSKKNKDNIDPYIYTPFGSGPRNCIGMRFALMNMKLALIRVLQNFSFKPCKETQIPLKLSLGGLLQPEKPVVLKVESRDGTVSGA
Sequence of Cytochrome P450 2C19 (Homo sapiens) (P33261 whole entry, looked up): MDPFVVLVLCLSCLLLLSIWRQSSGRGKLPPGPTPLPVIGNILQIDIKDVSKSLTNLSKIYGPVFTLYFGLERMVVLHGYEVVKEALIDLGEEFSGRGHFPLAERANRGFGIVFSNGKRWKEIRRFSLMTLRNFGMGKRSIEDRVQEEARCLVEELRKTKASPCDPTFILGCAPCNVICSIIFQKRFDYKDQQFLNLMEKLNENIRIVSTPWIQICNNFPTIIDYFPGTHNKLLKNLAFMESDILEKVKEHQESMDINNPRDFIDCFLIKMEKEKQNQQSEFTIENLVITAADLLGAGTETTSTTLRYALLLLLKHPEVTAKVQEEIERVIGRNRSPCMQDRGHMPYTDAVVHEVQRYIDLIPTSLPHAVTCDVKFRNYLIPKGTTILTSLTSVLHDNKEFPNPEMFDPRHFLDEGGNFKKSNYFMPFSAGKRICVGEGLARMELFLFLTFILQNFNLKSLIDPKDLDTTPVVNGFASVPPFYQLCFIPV
Sequence of Cytochrome P450 1A2 (Homo sapiens) (P05177 whole entry, looked up): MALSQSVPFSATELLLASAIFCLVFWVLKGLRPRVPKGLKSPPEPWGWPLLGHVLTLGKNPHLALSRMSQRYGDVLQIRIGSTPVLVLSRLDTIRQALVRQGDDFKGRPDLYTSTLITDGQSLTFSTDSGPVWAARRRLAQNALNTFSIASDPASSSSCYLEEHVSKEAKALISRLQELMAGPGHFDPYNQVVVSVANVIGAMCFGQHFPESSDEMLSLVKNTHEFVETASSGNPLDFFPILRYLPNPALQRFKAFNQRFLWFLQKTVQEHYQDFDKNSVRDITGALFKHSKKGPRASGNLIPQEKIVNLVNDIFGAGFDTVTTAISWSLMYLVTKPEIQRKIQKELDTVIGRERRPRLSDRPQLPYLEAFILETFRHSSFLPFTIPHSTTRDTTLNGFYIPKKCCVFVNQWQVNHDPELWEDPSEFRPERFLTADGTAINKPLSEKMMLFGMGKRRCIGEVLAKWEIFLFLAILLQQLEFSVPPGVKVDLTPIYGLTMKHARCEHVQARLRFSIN
Sequence of Glucocorticoid receptor (Homo sapiens) (P04150 whole entry, looked up, the tested form may be a part): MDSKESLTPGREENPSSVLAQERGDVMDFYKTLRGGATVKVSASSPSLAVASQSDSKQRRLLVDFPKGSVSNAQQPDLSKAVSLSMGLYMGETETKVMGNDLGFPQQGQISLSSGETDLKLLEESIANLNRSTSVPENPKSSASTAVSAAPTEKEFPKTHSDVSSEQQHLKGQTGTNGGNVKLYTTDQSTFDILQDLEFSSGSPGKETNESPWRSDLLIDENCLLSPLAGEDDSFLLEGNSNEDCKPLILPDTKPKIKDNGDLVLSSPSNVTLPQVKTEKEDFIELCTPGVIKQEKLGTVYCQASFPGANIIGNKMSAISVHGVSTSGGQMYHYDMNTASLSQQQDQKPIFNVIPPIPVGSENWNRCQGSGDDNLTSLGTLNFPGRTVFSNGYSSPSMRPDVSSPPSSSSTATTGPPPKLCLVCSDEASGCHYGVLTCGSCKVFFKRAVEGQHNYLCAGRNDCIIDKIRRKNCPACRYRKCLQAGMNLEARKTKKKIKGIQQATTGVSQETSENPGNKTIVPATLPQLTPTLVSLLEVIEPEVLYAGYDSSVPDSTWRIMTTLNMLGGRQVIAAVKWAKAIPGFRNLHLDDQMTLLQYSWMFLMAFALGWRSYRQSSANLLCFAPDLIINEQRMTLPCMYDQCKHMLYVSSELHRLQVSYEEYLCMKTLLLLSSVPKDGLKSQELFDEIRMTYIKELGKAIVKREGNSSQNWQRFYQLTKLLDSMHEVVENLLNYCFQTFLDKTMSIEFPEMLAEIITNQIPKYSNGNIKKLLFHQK
Sequence of Cytochrome P450 2C9 (Homo sapiens) (P11712 whole entry, looked up): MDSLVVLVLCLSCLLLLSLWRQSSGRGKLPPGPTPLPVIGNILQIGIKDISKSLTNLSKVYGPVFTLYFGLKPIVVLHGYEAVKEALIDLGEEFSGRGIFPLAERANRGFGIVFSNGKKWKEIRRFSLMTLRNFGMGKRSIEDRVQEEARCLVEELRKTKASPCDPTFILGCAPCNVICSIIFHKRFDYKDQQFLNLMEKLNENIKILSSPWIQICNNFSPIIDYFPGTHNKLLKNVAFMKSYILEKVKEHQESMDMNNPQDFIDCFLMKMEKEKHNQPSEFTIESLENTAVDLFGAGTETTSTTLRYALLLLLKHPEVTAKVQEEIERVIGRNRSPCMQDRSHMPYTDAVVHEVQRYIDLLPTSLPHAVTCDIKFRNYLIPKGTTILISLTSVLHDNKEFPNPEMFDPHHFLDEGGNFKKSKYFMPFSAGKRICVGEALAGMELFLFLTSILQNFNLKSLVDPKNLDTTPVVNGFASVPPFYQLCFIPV
Sequence of Lysosomal acid glucosylceramidase (Homo sapiens) (P04062 whole entry, looked up): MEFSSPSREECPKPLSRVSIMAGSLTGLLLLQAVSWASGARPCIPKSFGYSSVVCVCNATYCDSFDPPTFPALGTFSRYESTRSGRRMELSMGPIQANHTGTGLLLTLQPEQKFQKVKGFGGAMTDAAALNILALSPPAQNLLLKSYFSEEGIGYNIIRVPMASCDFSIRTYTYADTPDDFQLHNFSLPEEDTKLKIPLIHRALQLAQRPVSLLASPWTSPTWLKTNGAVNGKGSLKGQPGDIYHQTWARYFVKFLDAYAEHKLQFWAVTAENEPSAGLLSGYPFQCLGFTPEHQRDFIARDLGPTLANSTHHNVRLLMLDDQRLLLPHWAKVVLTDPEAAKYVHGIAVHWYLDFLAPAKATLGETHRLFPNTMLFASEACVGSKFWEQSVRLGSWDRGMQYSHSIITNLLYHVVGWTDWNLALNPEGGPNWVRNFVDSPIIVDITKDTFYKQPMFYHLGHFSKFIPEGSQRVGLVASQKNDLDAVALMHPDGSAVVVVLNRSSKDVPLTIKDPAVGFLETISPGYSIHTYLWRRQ
Sequence of Cytochrome P450 2D6 (Homo sapiens) (P10635 whole entry, looked up): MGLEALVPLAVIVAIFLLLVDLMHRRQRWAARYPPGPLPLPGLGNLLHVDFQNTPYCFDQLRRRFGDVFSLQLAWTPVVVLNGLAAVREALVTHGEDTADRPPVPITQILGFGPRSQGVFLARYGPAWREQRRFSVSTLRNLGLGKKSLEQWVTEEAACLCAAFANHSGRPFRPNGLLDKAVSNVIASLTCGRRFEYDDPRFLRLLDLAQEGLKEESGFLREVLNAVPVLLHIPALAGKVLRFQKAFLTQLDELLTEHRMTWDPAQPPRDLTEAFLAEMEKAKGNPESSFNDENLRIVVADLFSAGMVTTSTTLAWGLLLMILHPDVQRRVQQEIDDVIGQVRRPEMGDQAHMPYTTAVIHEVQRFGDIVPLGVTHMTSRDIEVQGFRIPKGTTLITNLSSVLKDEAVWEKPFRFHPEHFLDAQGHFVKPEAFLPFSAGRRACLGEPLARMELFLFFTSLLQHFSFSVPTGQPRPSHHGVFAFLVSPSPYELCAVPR

Consider `COc1ccc([C@@H](Nc2ncccn2)c2cc3c(cc2O)OCO3)cc1`, for which the Potency in test [1] is above 11.4 µM; in [5] it was above 46 µM; in [6] it was above 9.22 µM; in test [9], 2.51 µM (active); in test [11], 0.316 µM (active). Besides, the activity change, negative = inhibition in test [2] was -6.22%; in test [3] it was -14.3% [at 2.29 µM]. The activity, negative = inhibition in test [4] is -1.19%. In addition, the Potency entry in [7], in [8] and in test [10] was “inactive” each time.

`O=C(O)c1ccc(SSc2ccc(C(=O)O)cn2)nc1`: the Potency in test [1] was above 11.4 µM; in test [3], 3.16 µM (active); in test [5] it was above 46 µM; in test [6] it was above 9.22 µM; in [12], 1.58 µM (active); in test [11] it was 2.51 µM (active). The activity change, negative = inhibition in test [2] was -2.82%. Besides, the activity, negative = inhibition in test [4] was 15.8%. The Potency entry in [7] and in [8] was “inactive” in each case.

Turning to `N#CCCn1c(=O)c(-c2ccccc2)nc2cnc(OCc3ccccc3)nc21`, the Potency in test [1] is above 11.4 µM; in test [3] it was 3.16 µM (active); in test [5] it was above 9.22 µM; in test [6], above 46 µM. Moreover, the activity change, negative = inhibition in [2] was -17.7%. In addition, the activity, negative = inhibition in test [4] was -1.68%. The Potency result in test [7], in [8] and in [10] was “inactive” each time.

With `C[C@]1(O)CC[C@H]2[C@H]3CC=C4N5CCN=C5CC[C@@]4(C)[C@H]3CC[C@@]21C`, the values for the Potency in test [1], in [5] and in test [6] were above 11.4 µM, above 46 µM and above 9.22 µM, respectively. Also, the activity change, negative = inhibition in test [2] was -0.00324%; in [3], -12.8% [at 2.29 µM]. In addition, the activity, negative = inhibition in [4] is -6.8%. Moreover, the Potency result in [7] and in test [8] was “inactive” each time.

As for `Cc1cc(O)c(C(C)C)cc1N=Cc1ccccc1O`, the Potency in test [1] is above 11.4 µM; in test [3], 1.58 µM (active); in [5], above 46 µM; in test [6], above 9.22 µM; in test [9] it was 3.16 µM (active); in [11], 0.398 µM (active). The activity change, negative = inhibition in test [2] was 7.1%. The activity, negative = inhibition in [4] was -2.05%. Moreover, the Potency entry in test [7], in test [8] and in [10] was “inactive” each time.

Take `Cc1cc(OCc2nc(N)nc(N)c2-c2ccc(Cl)c(Cl)c2)ccc1[N+](=O)[O-]`: the Potency in test [1] was above 11.4 µM; in [3] it was 5.01 µM (active); in test [5] it was above 46 µM; in [6] it was above 9.22 µM; in [12], 1.58 µM (active); in [11] it was 3.16 µM (active). For the same compound, in test [2], the activity change, negative = inhibition is -18.3%. Besides, in test [4], the activity, negative = inhibition was -17.5%. For the same compound, the Potency entry in test [7], in [8] and in [10] was “inactive” in each case.

As to `COc1ccc(CCCC(=O)O)c(C)c1`, the Potency in test [1] is above 11.4 µM; in [5], above 46 µM; in [6], above 9.22 µM. For the same compound, the activity change, negative = inhibition in [2] was 1.4%; in [9], -0.798% [at 11.4 µM]. The Potency result in test [3], in test [7], in test [8], in test [12], in [13] and in test [11] was “inactive” in each case. Further, the activity, negative = inhibition in test [4] is -0.975%. Besides, the activation in test [14] is -8.35%.
